Rows were chosen to be rich in hits. Some 10% of all compounds tested hit in one or more screens of this group.
NPR1 antag: antagonists of human natriuretic peptide receptor Npr1; HEK293 hNpr1 GloSensor cGMP, ANP-stimulated luminescence; P16066; Potency, µM (titrated, usually from 46.3 µM), without a hit: top-dose activity change, negative = inhibition, usual class: inhibitors; hit rate 1.6% among 76,000; AID 1347048; calls by dose curve; also: nearly all actives have a fitted effect of over 60% in size
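HEK293 cells stably expressing human Npr1 and cGMP GloSensor pGS-40F, loaded 2 h with 2% GloSensor reagent, given compound 30 min at room temperature. Luminescence read before and 20 min after 0.1 nM hNppA.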
HEK cytotox: cytotoxic compounds in HEK 293 cells | Potency, µM (top dose mostly 115 µM), for inactives: at the top dose activity change, negative = cytotoxicity, actives largely listed as inhibitors | hit rate 6.6% among 94,000 | HEK 293 viability, ATP luminescence (CellTiter-Glo), 48-72 h; also: nearly all actives have a fitted effect of over 60% in size
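ATP-coupled CellTiter-Glo luminescence served as viability read-out, recorded 10 min after reagent addition at room temperature. HEK 293 cells, 250 cells/well, had been incubated with pintool-transferred compound for 48 or 72 hr at 37 degree Celsius.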
3T3 cytotox: kills NIH 3T3 cells. NIH 3T3 viability, CellTiter-Glo ATP luminescence, 48-72 h. Potency, µM (series often up to 96.7 µM), inactives show at the top dose activity change, negative = cytotoxicity, most hits filed as inhibitors. hit rate 4.3% among 94,000. AID 1345082; also: nearly all actives have a fitted effect of over 55% in size
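ATP-dependent luminescence (CellTiter-Glo) served as the viability signal for NIH 3T3 cells treated with compound for 48 or 72 hr at 37 °C.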
Luciferase inh: Photinus pyralis luciferase inhibition | hit rate 2.5% among 76,000 | AID 1347043 | Potency, µM (top dose mostly 115 µM), most hits filed as inhibitors | purified P. pyralis luciferase, luminescence, biochemical; also: nearly all actives have a fitted effect of over 65% in size
Target sequence (P08659 whole entry, looked up): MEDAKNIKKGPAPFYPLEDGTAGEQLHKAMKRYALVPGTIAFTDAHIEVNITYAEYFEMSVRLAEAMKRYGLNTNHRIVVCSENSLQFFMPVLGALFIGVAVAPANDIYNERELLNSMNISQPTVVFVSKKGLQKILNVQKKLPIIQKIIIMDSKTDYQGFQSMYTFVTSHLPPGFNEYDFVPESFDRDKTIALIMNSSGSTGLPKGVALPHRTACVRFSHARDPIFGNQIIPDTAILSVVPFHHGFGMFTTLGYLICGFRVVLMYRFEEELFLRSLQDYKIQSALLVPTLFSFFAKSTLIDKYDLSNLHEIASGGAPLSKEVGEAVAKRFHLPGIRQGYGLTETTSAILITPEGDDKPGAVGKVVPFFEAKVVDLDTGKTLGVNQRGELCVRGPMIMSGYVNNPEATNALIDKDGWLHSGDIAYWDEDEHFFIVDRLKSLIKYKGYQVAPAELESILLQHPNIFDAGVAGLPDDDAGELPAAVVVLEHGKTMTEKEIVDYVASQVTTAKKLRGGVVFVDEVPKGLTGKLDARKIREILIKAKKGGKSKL
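Purified P. pyralis luciferase (10nM final) in 50mM Tris acetate pH 7.5, 10mM Mg acetate, 0.01% Tween-20, 0.05% BSA with 10uM D-luciferin and 10uM ATP. Compounds titrated qHTS. Luminescence imaged on CCD.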
GPT2 inh: inhibitors of human GPT2 alanine aminotransferase. Recombinant GPT2, coupled pyruvate oxidase/HRP Amplex Red fluorescence. hit rate 0.25% among 100,000. Potency, µM (titrated, usually from 57.7 µM), for the others: top-dose activity change, negative = inhibition, actives largely listed as inhibitors. Q8TD30; also: nearly all actives have a fitted effect of over 60% in size
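Recombinant GPT2 (10ng/uL) with 250uM a-KG and 2mM L-alanine, 30 min at room temperature, in HEPES pH 7.5 buffer. Pyruvate detected by pyruvate oxidase/HRP/Amplex Red fluorescence after 30 min in the dark; AOA (50uM) as positive control.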
Starred values were filed as active, the others as inactive; i = inactive; ? = inconclusive; nt = no result given; ! = not active in a repeat; [ ] = remark or other dose. Unless noted, calls follow the shape of the dose curve; as a rule, active = well fitted curve in the direction sought with a large enough effect; inconclusive = small, poorly fitted or top-dose-only effect, or another doubt; inactive = no such curve, though single readings can be large; an effect the other way counts as inactive or inconclusive. % is scaled to controls: 0 for no effect and ±100 for the full control effect; potency is read from the fitted curve at half-maximal effect.

SMILES	NPR1 antag	HEK cytotox	3T3 cytotox	Luciferase inh	GPT2 inh
Cc1cccc(CN2CCCC3(CCN(C(=O)CCc4ccccc4C)C3)C2)c1 (configuration not stated)	1.8%	89.1µM*	?	i	-3.1%
O=[S+]([O-])(c1cccs1)N1CC(Oc2ccc(F)cc2F)C1	nt	?	?	nt	i
CC(C)(C)c1cc(C[C@@H]2C[C@H](NCc3ccccn3)C2(C)C)no1	?	50.1µM*	50.1µM*	i	i
COc1ccc(-c2cnc([C@@H]3COCCN3Cc3cn(C)c4ccccc34)[nH]2)cc1	?	?	63.1µM*	i	1.8%[88.5 µM]
COc1cccc(-c2cc(C3CCN(C(=O)Nc4ccc(C)cc4C)CC3)[nH]n2)c1	-19.0%	44.7µM*	?	i	-1.4%
CC(C)c1nc(-c2ccc(OC3CCN(C(=O)c4ccoc4)C3)cc2)no1 (configuration not stated)	nt	31.6µM*	?	nt	4.8%
COc1ccccc1-c1ccc2c(C(=O)NCc3ccc4c(c3)OCO4)nn(C)c2n1	nt	-28.7%	?	nt	-51.9%
Cn1ncc2c(C(=O)NCc3ccc(F)cc3)cc(C(C)(C)C)nc21	nt	100µM*!	?	nt	?
COc1cc(C(O)CO)ccc1O (configuration not stated)	nt	nt	nt	nt	i
COc1cccc(CNC(=O)c2ccc3oc(-c4cccnc4)nc3c2)c1	nt	?	?	nt	-18.4%
CC(C)CCNC[C@H]1O[C@H](Cc2cc(-c3ccc(F)cc3)on2)CC[C@@H]1O	?	89.1µM*	50.1µM*	?	i
COc1ccc(Nc2n[nH]c(C(O)c3cccc(C(F)(F)F)c3)n2)cc1OC (configuration not stated)	-24.3%[70.6 µM]	?	-21.6%[138 µM]	i	?
Cc1ccc(-c2ccccc2CN2CCC(C(=O)N3CCN(Cc4ccccc4)CC3)CC2)cc1Cl	nt	?	?	nt	4.2%
CCS(=O)(=O)CC(=O)N1CCn2nc(C(=O)Nc3ccccc3)cc2C1	-3.0%	?	0.1%	i	i[11.5 µM]
CCc1ccc(N2CC(c3noc(C4(c5ccc(OC)cc5)CC4)n3)CC2=O)cc1 (configuration not stated)	?	44.7µM*	?	i	i
CCCC(=O)N1CC2(CCCN2CC2CC2)Cc2ccccc21 (configuration not stated)	nt	?	?	nt	i
COc1ccc(CN2CCCn3nc(C)c(-c4ccccc4C(C)C)c32)cc1O	?	63.1µM*	35.5µM*	i	i
COc1ccc(C)cc1NC(=O)Cn1c(-c2ccc(F)cc2)nc(C)c(CCO)c1=O	3.8%	79.4µM*	-13.2%	i	2.1%
Fc1ccccc1-c1cc2c(cn1)CN(Cc1cccnc1)CCN2	-8.9%[70.6 µM]	?	-21.8%[138 µM]	31.6µM*	3.6%[88.5 µM]
COc1ccc(-c2nc(C(C)C)nc3c2CCN(C(=O)c2ccc(C(F)(F)F)cc2)CC3)cc1	-15.5%	31.6µM*	28.2µM*	i	-11.8%
CNC(=O)c1cc(C2CC2)nc2c1c(C1CCN([S+](=O)([O-])c3ccccc3)C1)nn2C (configuration not stated)	nt	-26.4%	-21.8%	nt	nt
C[S+](=O)([O-])N1CCC(c2nnc3n2C(C(=O)NCc2ccccc2F)CC3)CC1 (configuration not stated)	nt	-0.4%	-7.8%	nt	-6.6%
COCCNC(=O)c1cc(-c2ccc(OC)cc2)nc2c1cnn2C	nt	?	?	nt	i
O=C(c1nc2cccnc2n(C2CC2)c1=O)N1CCN(C(=O)C2CCCC2)CC1	nt	0.9%	-21.2%	nt	i
Cc1cccc(-c2cccc(CN3CCC(N[S+](=O)([O-])c4cccc(C(F)(F)F)c4)CC3)c2)c1	nt	?	11.2µM*	nt	-11.7%
SMILES	NPR1 antag	HEK cytotox	3T3 cytotox	Luciferase inh	GPT2 inh
O=C1COc2ccc(Nc3ccccc3)nc2CN1CCOc1ccccc1	?	?	?	?	-18.6%[88.5 µM]
Cc1cc(Cn2cc3c4c(cccc42)[C@H](CC(C)C)N[C@H](C(=O)NCc2ccccn2)C3)no1	-2.2%	31.6µM*	?	i	?
COc1ccc(-c2ccc3c(n2)CN(Cc2csc(C)n2)C(=O)CO3)cc1F	-11.3%[70.6 µM]	?	?	i	i
COc1ccc(CN2C[C@@H]3C[C@@H](C(N)=O)N(C(=O)CC4CCCC4)c4cccc(c43)C2=O)cc1	nt	?	?	nt	-8.2%[27.3 µM]
COc1ccc(-c2cc(N3CCCN(C(=O)C4CCCC4)CC3)n[nH]2)cc1	-0.4%	?	-18.2%	?	?
O=C(C1CN(c2ccccc2)C(=O)N1)N1CCN(Cc2ccccc2)CC1 (configuration not stated)	-4.4%	44.7µM*	?	i	i
CCS(=O)(=O)N1CCC(c2ncc(C)n2C(C)C)C1 (configuration not stated)	3.8%	4.6%	-0.7%	i	i
O=C(NCCNC(=O)C1CCCC1)c1cccc(-c2ccsc2)c1	nt	79.4µM*	?	nt	-1.1%[88.5 µM]
CCCC1C=CCN1C(=O)c1cc(-c2ccncc2)nc2ccccc12 (configuration not stated)	-28.8%	?	?	i	?
Cc1ccc(-c2cn3c(n2)CO[C@@H](CNCc2ccc(-c4ccccn4)cc2)C3)cc1	?	35.5µM*	39.8µM*	35.5µM*	-23.0%[88.5 µM]
COc1ccc(-c2ccc3ncc(Nc4ccnc(N5CCOCC5)c4)n3n2)cc1OC	3.5%[70.6 µM]	?	44.7µM*	?	?
Cc1ccc(-c2cc(C(=O)NCc3ccc(C(F)(F)F)cc3)c3cnn(C)c3n2)c(C)c1	nt	35.5µM*	?	nt	i
CCOc1ccccc1NC(=O)Nc1ccc(-c2nnc3n2CCCC3)cc1	-3.4%	-7.9%	-1.9%	i	i
Cn1ccnc1-c1ccc(N2CCC(CO)(CCOc3ccccc3)CC2)nn1	-18.6%	?	?	39.8µM*	-24.7%
COc1ccc(C(=O)N[C@@H]2CN(Cc3ccccc3)C[C@H]2CN(C)C)cc1	nt	5.62µM*	?	nt	i
O=C(CN1Cc2nc(-c3ccsc3)ccc2OCC1=O)N1CCCC1	-7.9%[70.6 µM]	-21.5%[172 µM]	?	i	-3.6%[88.5 µM]
Cc1ccsc1C(=O)C1CCCN(Cc2cc(F)ccc2-n2cccn2)C1 (configuration not stated)	-2.4%	39.8µM*	?	i	-17.1%
O=C1CC2(CCN(C(=O)C3CCN(C(=O)c4ccc(F)cc4)CC3)CC2)Oc2ccccc2N1	nt	?	-24.8%	nt	i
Cn1ncc2c(C(=O)NCc3cccnc3)cc(-c3cccnc3)nc21	nt	?	?	nt	-12.5%
Cc1ccc(CNC(=O)CCC2CCCN(S(=O)(=O)c3ccccc3F)C2)o1 (configuration not stated)	nt	?	-24.0%	nt	-10.8%
CC(C)N1C[C@H](O)C[C@H]1c1nc(-c2ccc3c(c2)OCO3)no1	0.2%[70.6 µM]	-23.4%[172 µM]	-29.9%[174 µM]	39.8µM*	-10.1%[88.5 µM]
CCc1nc2c(c(-c3ccc(OC)cc3)n1)CCN(Cc1cc(C)on1)CC2	nt	3.9%	20µM*	nt	i
